Activity calls are given as the source filed them. Rule for the calls: active = hit-call score of the fitted dose curve at least 0.9, where 1 is the maximum; inactive = score below 0.9.

Broadly, the AC50 is the concentration giving half of the maximal activity seen.

CCAAT/enhancer-binding protein beta (Homo sapiens), sequence (P17676 whole entry, looked up): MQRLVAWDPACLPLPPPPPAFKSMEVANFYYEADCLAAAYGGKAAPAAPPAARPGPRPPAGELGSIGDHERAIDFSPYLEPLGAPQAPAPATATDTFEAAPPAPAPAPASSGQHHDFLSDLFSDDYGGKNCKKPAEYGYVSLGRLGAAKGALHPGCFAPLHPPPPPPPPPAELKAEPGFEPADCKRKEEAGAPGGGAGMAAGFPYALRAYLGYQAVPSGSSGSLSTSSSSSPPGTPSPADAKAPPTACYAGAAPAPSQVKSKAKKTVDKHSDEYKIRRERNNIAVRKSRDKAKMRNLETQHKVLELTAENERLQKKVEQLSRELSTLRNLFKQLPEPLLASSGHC

One experiment has as its target CCAAT/enhancer-binding protein beta (Homo sapiens) (UniProt P17676). The experiment in a line: ATG_C_EBP_CIS: Attagene CIS-FACTORIAL HepG2 Assay for human CCAAT/Enhancer Binding Protein (C/EBP) beta (AID 2282927). As to conditions: HepG2 Attagene cis-factorial transcription factor reporter; actives raise or lower the signal. In outline:
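Following a 24 h incubation with test chemical, transfected HepG2 cells yielded RNA whose reporter transcripts were quantified by RT-PCR and fluorescent capillary electrophoresis, with DMSO serving as baseline for bidirectional fitting.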
Take `CCOc1ccc(N)cc1`: the outcome was inactive.
On to `CC(C)(C)c1cc([N+](=O)[O-])cc(C(C)(C)C)c1O`, for which the result was inactive.
Same read-out and setting: then `CC(C)(C#N)N=NC(C)(C)C#N`, with “inactive”; and `CC(C)C(C)(N)C#N` (stereo not drawn), with “inactive”; and `CN(C)[C@@H]1C(=O)C(C(N)=O)=C(O)[C@@]2(O)C(=O)C3=C(O)c4c(O)ccc(Cl)c4[C@@](C)(O)[C@H]3C[C@@H]12`, with “inactive”.
As for `N#Cc1ccccc1N`, the outcome was inactive.
On the same count and under the same terms, then `C1CN2CCN1CC2`, with “inactive”; and `CCOC(=O)C(SP(=S)(OC)OC)c1ccccc1` (stereo not drawn), with “inactive”.
The same measure, in the same setting: then `NC(=O)CCl`, with “inactive”; and `O=c1[nH]c(=O)n(Cl)c(=O)n1Cl`, with “inactive”.
As to `Clc1ccc(C(Cl)(Cl)Cl)cn1`, the result was inactive.
The same measure, in the same setting: under `Clc1cnc(Oc2ccc(Oc3ncc(Cl)cc3Cl)cc2)c(Cl)c1` stands “inactive”; under `O=[N+]([O-])c1ccc(Cl)c([N+](=O)[O-])c1`, “inactive”.
Same read-out and setting: under `Brc1c(Br)c(Br)c(Oc2c(Br)c(Br)c(Br)c(Br)c2Br)c(Br)c1Br` stands “inactive”.
Take `C=C(C)[C@@H]1CC=C(C=O)CC1`: the outcome was inactive.
Still for that read-out and setting: then `OCCCCO`, with “inactive”; and `CCC(C)(C#N)N=NC(C)(C#N)CC` (stereo not drawn), with “inactive”.
The same measure, in the same setting: then `CN(CCCC(O)c1cccnc1)N=O` (stereo not drawn), with “inactive”; and `CC1CC(=O)O1` (stereo not drawn), with “inactive”; and `OCC(c1ccc(Cl)cc1)c1ccc(Cl)cc1`, with “inactive”.
The same measure, in the same setting: under `C=CCOC(N)=O` stands “inactive”; under `O=C(Nc1ccc(Br)cc1)c1cc(Br)cc(Br)c1O`, “inactive”; under `CNC(=O)O/N=C/C(C)(C)S(C)(=O)=O`, “inactive”.
For the compound `O=C=Nc1ccc(Cl)cc1`, the outcome was inactive.
Still for that read-out and setting: then `O=S(=O)(c1ccc(Cl)cc1)c1cc(Cl)c(Cl)cc1Cl`, with “inactive”; and `O=C1C[C@@H]2OCC=C3CN4CC[C@]56c7ccccc7N1[C@H]5[C@H]2[C@H]3C[C@H]46`, with “inactive”; and `Cc1cccc(OP(=O)(Oc2cccc(C)c2)Oc2cccc(C)c2)c1`, with “inactive”.
On the same count and under the same terms, under `COC(=O)Nc1cccc(OC(=O)Nc2cccc(C)c2)c1` stands “inactive”; under `CC(C)(C)c1ccc(CCOc2ncnc3ccccc23)cc1`, “inactive”.
The same measure, in the same setting: then `Nc1cccnc1`, with “inactive”; and `Cc1cc(Cl)ccc1OC(C)C(=O)O` (stereo not drawn), with “inactive”.
As to `CC(=O)C(F)(F)C(F)(F)F`, the result was inactive.
As for `CN(C)CCN(C)C`, the outcome was inactive.
As to `CC(F)(F)CC(F)(F)F`, the result was inactive.
The same measure, in the same setting: then `C=CC(=O)NC(C)(C)CC(C)=O`, with “inactive”; and `C[As+](C)(C)CC(=O)[O-]`, with “inactive”; and `Cc1cc(SCc2sc(-c3ccc(C(F)(F)F)c(F)c3)nc2C)ccc1OCC(=O)O`, with “inactive”.
Still for that read-out and setting: under `CCCCCCCCCCCCN(C)C` stands “inactive”; under `Nc1nc(=S)[nH][nH]1`, “inactive”.

System in another experiment: not listed separately
The experiment in a line: ATG_CMV_CIS: Attagene CIS-FACTORIAL HepG2 Assay for human CMV (Internal Marker) (AID 2282928).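 Note: endpoint acts as a background internal control marker rather than a target.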 As to conditions: HepG2 CMV promoter reporter, transcription factor profiling; actives raise or lower the signal. The method in brief:
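Readout: fluorescent reporter cDNA fragments separated by capillary electrophoresis after RT-PCR and HpaI cut. Cells: HepG2 carrying transfected cis-promoter reporter constructs, dosed 24 h. Endpoint serves as background internal-marker control, fit bidirectionally versus DMSO.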
As to `CCOc1ccc(N)cc1`, the compound was called inactive.
As to `CC(C)(C)c1cc([N+](=O)[O-])cc(C(C)(C)C)c1O`, the concentration at half-maximal activity (AC50) is 1.77 µM (active).
On to `CC(C)(C#N)N=NC(C)(C)C#N`, for which the call was inactive.
Same read-out and setting: under `CC(C)C(C)(N)C#N` (stereo not drawn) stands “inactive”.
As to `CN(C)[C@@H]1C(=O)C(C(N)=O)=C(O)[C@@]2(O)C(=O)C3=C(O)c4c(O)ccc(Cl)c4[C@@](C)(O)[C@H]3C[C@@H]12`, the AC50 was 25.9 µM (active).
Take `N#Cc1ccccc1N`: the compound was classed as inactive.
The same measure, in the same setting: then `C1CN2CCN1CC2`, with “inactive”; and `CCOC(=O)C(SP(=S)(OC)OC)c1ccccc1` (stereo not drawn), with “inactive”.
Still for that read-out and setting: then `NC(=O)CCl`, with “inactive”.
The same measure, in the same setting: then `O=c1[nH]c(=O)n(Cl)c(=O)n1Cl`, with “inactive”; and `Clc1ccc(C(Cl)(Cl)Cl)cn1`, with “inactive”; and `Clc1cnc(Oc2ccc(Oc3ncc(Cl)cc3Cl)cc2)c(Cl)c1`, with “inactive”.
On to `O=[N+]([O-])c1ccc(Cl)c([N+](=O)[O-])c1`, for which the compound was classed as inactive.
On to `Brc1c(Br)c(Br)c(Oc2c(Br)c(Br)c(Br)c(Br)c2Br)c(Br)c1Br`, for which the compound was classed as inactive.
The same measure, in the same setting: under `C=C(C)[C@@H]1CC=C(C=O)CC1` stands “inactive”.
Still for that read-out and setting: then `OCCCCO`, with “inactive”; and `CCC(C)(C#N)N=NC(C)(C#N)CC` (stereo not drawn), with “inactive”.
Still for that read-out and setting: under `CN(CCCC(O)c1cccnc1)N=O` (stereo not drawn) stands “inactive”.
As to `CC1CC(=O)O1` (stereo not drawn), the compound was called inactive.
On to `OCC(c1ccc(Cl)cc1)c1ccc(Cl)cc1`, for which the AC50 is 45.2 µM (active).
For the compound `C=CCOC(N)=O`, the outcome was inactive.
With `O=C(Nc1ccc(Br)cc1)c1cc(Br)cc(Br)c1O`, the outcome was inactive.
As to `CNC(=O)O/N=C/C(C)(C)S(C)(=O)=O`, the compound was called inactive.
The same measure, in the same setting: under `O=C=Nc1ccc(Cl)cc1` stands “inactive”.
In the case of `O=S(=O)(c1ccc(Cl)cc1)c1cc(Cl)c(Cl)cc1Cl`, the AC50 is 42.5 µM (active).
For the compound `O=C1C[C@@H]2OCC=C3CN4CC[C@]56c7ccccc7N1[C@H]5[C@H]2[C@H]3C[C@H]46`, the call was inactive.
Same read-out and setting: then `Cc1cccc(OP(=O)(Oc2cccc(C)c2)Oc2cccc(C)c2)c1`, with “inactive”.
On the same count and under the same terms, then `COC(=O)Nc1cccc(OC(=O)Nc2cccc(C)c2)c1`, with “inactive”.
Same read-out and setting: under `CC(C)(C)c1ccc(CCOc2ncnc3ccccc23)cc1` stands “inactive”; under `Nc1cccnc1`, “inactive”; under `Cc1cc(Cl)ccc1OC(C)C(=O)O` (stereo not drawn), “inactive”.
For the compound `CC(=O)C(F)(F)C(F)(F)F`, the result was inactive.
For `CN(C)CCN(C)C`, the result was inactive.
Regarding `CC(F)(F)CC(F)(F)F`, the result was inactive.
For `C=CC(=O)NC(C)(C)CC(C)=O`, the outcome was inactive.
The same measure, in the same setting: under `C[As+](C)(C)CC(=O)[O-]` stands “inactive”; under `Cc1cc(SCc2sc(-c3ccc(C(F)(F)F)c(F)c3)nc2C)ccc1OCC(=O)O`, “inactive”.
As to `CCCCCCCCCCCCN(C)C`, the concentration at half-maximal activity (AC50) was 33.4 µM (active).
Take `Nc1nc(=S)[nH][nH]1`: the call was inactive.
